Data reported in PubChem BioAssay.
Values without a mark were called inactive.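 How the source made its calls: active means at least 20% inhibition of 6-phosphogluconate dehydrogenase activity; inactive means the rest.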

biological target: 6-phosphogluconate dehydrogenase, decarboxylating (Homo sapiens) (UniProt P52209); experiment: 6PGD enzyme inhibitors, primary screen, biochemical, human, recombinant enzyme, NADPH absorbance (AID 1159550); settings: recombinant 6PGD, NADPH absorbance 341 nm; at 10 µM; active compounds read high
Sequence (P52209 whole entry, looked up): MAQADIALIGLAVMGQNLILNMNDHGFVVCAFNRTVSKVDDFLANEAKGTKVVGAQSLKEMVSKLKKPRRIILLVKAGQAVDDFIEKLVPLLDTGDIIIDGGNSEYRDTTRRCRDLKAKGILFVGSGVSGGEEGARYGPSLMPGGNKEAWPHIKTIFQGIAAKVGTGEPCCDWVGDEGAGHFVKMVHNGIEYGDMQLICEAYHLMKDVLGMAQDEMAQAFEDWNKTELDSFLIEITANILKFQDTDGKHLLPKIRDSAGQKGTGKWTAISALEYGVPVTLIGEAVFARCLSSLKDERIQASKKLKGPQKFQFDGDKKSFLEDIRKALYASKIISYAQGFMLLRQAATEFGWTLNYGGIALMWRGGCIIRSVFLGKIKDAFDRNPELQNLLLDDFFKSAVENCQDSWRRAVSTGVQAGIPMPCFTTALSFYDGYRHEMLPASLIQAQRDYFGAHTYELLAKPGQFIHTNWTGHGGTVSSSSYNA

Structure (SMILES)	inhibition [%]
ClC1=C(Cl)[C@]2(Cl)[C@H]3[C@H]([C@@H]4C=C[C@H]3C4)[C@@]1(Cl)C2(Cl)Cl	6.64
COP(=O)(OC)OC(C)C(C)=O (configuration not stated)	13.2
CCOP(=S)(OCC)SCSCC	7.84
c1cncc([C@@H]2CCCCN2)c1	4.92
CCCC(C)C1(CC)C(=O)NC(=S)NC1=O (configuration not stated)	-1.13
CC1=CC(=O)C2=C(C)C[C@H](O)[C@H]3[C@H](C)C(=O)O[C@@H]3C12 (some centres not stated)	-7.67
CN[C@H]1C[C@@H](N)[C@H](O)[C@@H](O[C@@H]2O[C@H](CO)[C@H](O)[C@@H]3OC4(O[C@H]23)O[C@H]([C@@H](N)CO)[C@H](O)[C@@H](O)[C@H]4O)[C@@H]1O (some centres not stated)	14.7
